Most compounds without a hit are left out; they make up all but 2.7% or so of the library.
CF NFkB inh: blocks PAF-induced NF-kB reporter in cystic fibrosis cells; inhibition, % at 5 µM; KKLEB NF-kB-GFP reporter, GFP fluorescence overnight; 360,000 tested, 0.86% active;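 active means at least 50% inhibition at 5 µM, scaled per plate between neutral and stimulator controls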;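 further: PAF is a Pseudomonas aeruginosa culture filtrate used as stimulus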
KKLEB tox: counter-screen for CF NF-kB inhibitors: cytotoxicity. activity change (cytotoxicity), % at 5 µM. 360,000 tested, 0.36% active. AID 602141. KKLEB CF airway cells viability, ATPlite luminescence, overnight; active compounds read low; cells stimulated with P. aeruginosa culture filtrate;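 active means corrected activity change at or below -50% at 5 µM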
HIF-2a inh: blocks HIF-2a reporter activity; 786-0 RCC cells HIF-2a reporter, luciferase luminescence, overnight; inhibition, % at 18.8 µM; 360,000 tested, 0.72% active; AID 624352;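 active means inhibition of the luminescence signal of 40% or more relative to plate controls, in a single-dose primary screen at 18.75 µM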
Peg3 prom inh-1: reduces Peg3 promoter-driven luciferase expression in HeLa; 360,000 tested, 1.7% active; HeLa PEG-Prom luciferase reporter, luminescence, overnight; inhibition, % at 20 µM;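 active means inhibition of at least 50% at 20 µM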
TRPM1 prom inh: MITF TRPM1 promoter inhibition in SK-MEL-5 cells; SK-MEL-5 TRPM1 promoter luciferase, 24 h; inhibition, % at 12.5 µM; 330,000 tested, 0.83% active;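 active means mean inhibition across replicates of 60% or more, whatever share of single replicates reaches that level; inconclusive means some that reach 60%, reason not given; inactive means mean inhibition across replicates below 60%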
Shn3 inh set2: Schnurri-3 reporter inhibition in Clone20 osteoblasts. Clone20 osteoblast Shn3 3'UTR firefly luciferase, 24 h. inhibition, % at 12.5 µM. 360,000 tested, 0.52% active;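 active means mean inhibition of at least 75% with every replicate also reaching 75%; inconclusive means mean inhibition at least 75% but some replicate below; inactive means mean inhibition below 75%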
Peg3 prom inh-2: confirmation of Peg3 promoter inhibitors | shares compounds with Peg3 prom inh-1 | HeLa PEG-Prom luciferase reporter, luminescence, overnight | inhibition, % at 20 µM | 1,300 tested, 84% active | AID 602417;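 active means at 20 µM dose, 40% or more inhibition averaged across four replicates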
A number is an active result; i = inactive; ? = inconclusive; nt = no result shown.

SMILES	CF NFkB inh	KKLEB tox	HIF-2a inh	Peg3 prom inh-1	TRPM1 prom inh	Shn3 inh set2	Peg3 prom inh-2
CCCSCCCNC(=O)Cn1nc(CC)n2c(cc3c(OC)cccc32)c1=O	i	i	i	54	nt	i	i
COc1cc(CNC(C)(C)CO)cc(Br)c1OCc1ccc(Cl)cc1	i	i	i	80.7	i	i	91.1
CCN1C/C(=C/c2ccc(N3CCOCC3)cc2)C(=O)/C(=C/c2ccc(N3CCOCC3)cc2)C1	i	i	93	101	93	i	97
COc1cc(-c2cc(C(=O)Nc3cc(S(=O)(=O)N4CCOCC4)ccc3C)c3ccccc3n2)cc(OC)c1OC	i	i	i	53	i	i	53
NC(N)=N/N=C/c1cccc(Cl)c1Cl	i	i	i	75.8	i	i	80.1
CC1(C(=O)Nc2ccc3ccccc3c2)CCC(=O)N1CCOc1ccccc1 (centres undefined)	i	i	i	i	nt	i	nt
O=C(NCc1ccccc1OC(F)(F)F)C1CCC(=O)N(CCCN2CCOCC2)C1 (centres undefined)	i	i	i	i	nt	i	nt
COc1ccc(-c2cc(C(=O)Nc3ccccc3N3CCOCC3)c3ccccc3n2)cc1OC	i	i	i	58	i	i	62
Cn1ccnc1/C(=N\NC(=O)c1ccccc1)c1cccc([N+](=O)[O-])c1	i	i	i	i	i	i	nt
CCCN1C2CCCC1CC(NC(=O)c1ccc(C(C)(C)C)cc1)C2 (centres undefined)	i	i	i	i	i	i	nt
COCOCCn1cc(CN2CCS(=O)(=O)N(Cc3ccc(-c4ccc(Cl)c(Cl)c4)cc3)C(C(C)C)C2=O)nn1 (centres undefined)	i	i	i	61	nt	91	46
CCCOc1ccccc1C(=O)N(Cc1ccc(C)o1)C1CCS(=O)(=O)C1 (centres undefined)	i	i	i	i	i	i	nt
Cc1cccc(-c2noc(CN(C)C(=O)c3ccc4c(c3)OCO4)n2)c1	i	i	i	i	i	i	nt
O=C(Cn1cnc2ccccc2c1=O)NCCCN1CCCC1=O	i	i	i	i	i	i	nt
C(=Cc1c[nH]c2ccccc12)c1ccc2ccccc2n1	i	i	i	72	i	i	i
O=C(N=Nc1c(O)[nH]c2ccc(Br)cc12)c1ccco1	i	i	i	i	nt	i	nt
Cc1cccc(C(=O)OCC(=O)NCc2cccs2)c1	i	i	i	i	i	i	nt
CCOc1cc(CNCCc2ccc(S(N)(=O)=O)cc2)ccc1OCc1ccccc1	i	i	i	i	i	i	nt
CCN1/C(=C/c2ccc3ccccc3[n+]2CCCS(=O)(=O)[O-])C=Cc2cc(C)ccc21	i	i	i	i	i	i	nt
COc1cccc(C(NC(C)=O)c2nc(-c3ccc(F)c(Cl)c3)cs2)c1 (centres undefined)	i	i	i	i	nt	i	nt
CCC(=O)NC(c1cccs1)c1cc(Cl)c2cccnc2c1O (centres undefined)	i	i	i	56.0	i	i	58.4
NC(=O)SCC(=O)Nc1ccc(Cl)c(Cl)c1	i	i	i	66	i	i	i
Cc1ccc(C2=NN(CCC(=O)NC3CCCC3)C(=O)CC2)cc1	i	i	i	i	i	i	nt
CN(C)CCCNc1ncnc2oc(-c3ccccc3)c(-c3ccccc3)c12	i	i	i	97.0	i	i	96.6
Cc1c(Br)c(O)c(Br)c2sc(=O)oc12	i	i	i	i	i	i	nt
CS(=O)(=O)Nc1ccc2c(c1)[C@@H]1C[C@@H](CC(=O)NCc3cccnc3)O[C@H](CO)[C@@H]1O2	i	i	i	i	nt	i	nt
c1ccc2c(C3OCC4(CCCCC4)CO3)cccc2c1	i	i	i	i	nt	i	nt
O=[N+]([O-])c1ccc(Sc2cccc3cccnc23)cc1	i	i	i	i	i	i	nt
O=C(C(=O)N(Cc1ccccc1)Cc1ccccc1)c1c(-c2ccccc2)[nH]c2ccccc12	94.5	-81.4	i	63.8	i	i	68.2
